{"source": "PubChem BioAssay (NCI)", "note": "About 83,000 compounds went through this panel and 20% of them were active in at least one assay; those are over-represented in the sample as a whole.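 Activity criterion: percent growth below 10, measured after cells in 96-well plates were exposed to a single compound concentration for 48 hours.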 Unmarked numbers belong to inactive results. Active and inactive are the calls of the source.", "data": [{"test_system": "MOLT-4 leukemia", "assay": "NCI-60 one-dose screen, 48 h (100 = growth as untreated, 0 = no growth, -100 = all killed)", "details": "10 µM unless noted", "method": "Growth inhibition of the MOLT-4 human tumor cell line is measured as a screen for anti-cancer activity. Cells are grown in 96 well plates and exposed to the test compound for 48 hours. Compounds are tested at a single concentration, which is 10^-5 M for most compounds. The reported endpoint is percent growth (GI% or GIPRCNT), where numbers from 0 - 100% represent growth inhibition, and numbers from -100% - 0 represent cell death. For example, a value of 40 represents 60% growth inhibition. A value of 0 means no net growth occurred over the course of the experiment. A value of -40 indicates 40% of cells at the beginning of the experiment died by the end of the experiment. A value of -100 means all cells are dead at the end of the experiment.\nNCI-60 Human Tumor Cell Lines Screen was performed using the standard one-dose NCI protocol, which is described in more detail at https://dtp.cancer.gov/discovery_development/nci-60/default.htm.\nCompounds with GIPRCNT values below 10 were considered active. Activity score was based on GIPRCNT using the following formula: […]\nScore is 0 for GIPRCNT values of 100 or above, 50 for GIPRCNT values of 0, and 100 for GIPRCNT values of -100.", "values": [{"compound": "CNc1nc2ncc(-c3c(C)noc3C)cc2n1Cc1ccccc1", "growth": "48.9%"}, {"compound": "O=C(CSc1nnc(-c2cc(-c3ccc(Cl)cc3)nc3ccccc23)n1-c1ccccc1)Nc1ccc(Cl)cc1", "growth": "84.1%"}, {"compound": "O=C(Nc1ccc(Oc2cccc(F)c2)c(Cl)c1)c1cnccn1", "growth": "41.2%"}, {"compound": "CCOC(=O)c1cc(C(=O)c2cc(OC)cc(OC)c2)n2ncccc12", "growth": "32.6%"}, {"compound": "O=C(Nc1ccccc1)Nc1ccccc1CNc1nc(Nc2ccc(OCCN3CCCC3)cc2)ncc1Cl", "growth": "37.9%"}, {"compound": "O=C(Nc1ncc(Cc2cc(C(F)(F)F)ccc2Cl)s1)C(=S)N1CCOCC1", "growth": "93%"}, {"compound": "Nc1nc(Nc2ccc([N+](=O)[O-])cc2O)nc(C(Cl)(Cl)Cl)n1", "growth": "25.8%"}, {"compound": "C(=N\\Nc1nnc2n1N=C(c1ccccc1)CS2)/c1ccc(OCc2ccccc2)cc1", "growth": "92.8%"}, {"compound": "O=C(COc1ccc(/C=C2\\Oc3ccccc3C2=O)cc1)Nc1nccs1", "growth": "42.3%"}, {"compound": "C=CCn1c(SCC(=O)Nc2ccc(C(=O)/C=C/c3cc(OC)c(OC)c(OC)c3)cc2)nnc1-c1cc(-c2ccc(S(N)(=O)=O)cc2)nc2ccccc12", "growth": "59.7%"}, {"compound": "O=C(N/N=C/c1ccccc1Cl)c1ccccc1Nc1ccnc(C(F)(F)F)c1", "growth": "2.63% (active)"}, {"compound": "CC(C)(C)[C@H](OCc1cn([C@H]2C[C@@H](O)[C@@H](CO)O2)c(=O)[nH]c1=O)c1ccc(C#Cc2ccccc2)cc1[N+](=O)[O-]", "growth": "57.6%"}, {"compound": "Cc1ccc(-c2nn(CC(=O)N3CCOCC3)c(N)c2C#N)cc1", "growth": "103%"}, {"compound": "CN1CCN(Cc2ccc(NC(=O)c3cncc(C#Cc4c(N)ncc5c(F)cccc45)c3)cc2C(F)(F)F)CC1", "growth": "-72.4% (active)"}, {"compound": "CC1(C)CC[C@]2(CO)CC[C@]3(C)C(=CC[C@@H]4[C@@]5(C)CCNCC(C)(C)[C@@H]5CC[C@]43C)[C@@H]2C1", "growth": "49.3%"}, {"compound": "O=S(=O)(Nc1ccc(Br)cc1)c1ccc(-c2cnc(C3CC3)o2)cc1", "growth": "15.8%"}, {"compound": "O=C1/C(=C/c2ccc(-c3ccc(Cl)cc3)o2)SC(=S)N1CCc1ccc(O)cc1", "growth": "15.3%"}, {"compound": "N#CC1=C(N)Oc2c(ccc3cccnc23)C1c1ccccc1", "note": "(stereo not given)", "growth": "39.2%"}, {"compound": "CCOC(=O)c1c(Nc2nc3ccccc3s2)sc2c1CCC(=O)C2", "growth": "20.8%"}, {"compound": "O=C1/C(=C/c2ccccc2)COc2ccc(O)cc21", "growth": "78.6%"}, {"compound": "Cc1nc2ccccc2c(/C=C/c2ccc(Br)cc2)c1C(=O)/C=C/c1ccccc1", "growth": "7.65% (active)"}, {"compound": "COc1cc2nc3cc([N+](=O)[O-])ccc3c(NCCCNCCO)c2cc1OC", "growth": "2.59% (active)"}, {"compound": "COc1ccccc1NC(=O)n1c(=O)cc(C)c2ccc(O)cc21", "growth": "103%"}, {"compound": "O=C1CCc2c(sc3[nH]c(=S)n(-c4cc(C(F)(F)F)cc(C(F)(F)F)c4)c(=O)c23)C1", "growth": "11%"}, {"compound": "COC(=O)c1c(C)nc(C)c2c1C(=O)C(Br)=C(NCCCCO)C2=O", "growth": "79.5%"}, {"compound": "O=C(/C=C/C12c3ccccc3C(c3ccccc31)C1C(=O)NC(=O)C12)c1cccs1", "note": "(stereo not given)", "growth": "10.5%"}, {"compound": "CC(=O)Oc1ccccc1C(=O)N(Cc1ccc2c(Cl)cc(Cl)c(O)c2n1)c1ccccc1", "growth": "38.7%"}, {"compound": "CCOC(=O)CC1C(CNC(=O)NC)OC(n2cnc3c(NC(=O)Nc4ccccc4)ncnc32)C1O[Si](C)(C)C(C)(C)C", "note": "(stereo not given)", "growth": "50.1%"}, {"compound": "[2H]C([2H])([2H])Oc1c(F)cccc1/C=C/C(=O)/C=C(O)/C=C/c1cccc(F)c1OC([2H])([2H])[2H]", "growth": "77.7%"}, {"compound": "NC(=N\\N=C/c1ccc(Cl)cc1Cl)/C(N)=N\\N=C/c1ccc(Cl)cc1Cl", "growth": "96.6%"}, {"compound": "CNC1=C([N+](=O)[O-])C(c2ccc(OC)cc2)C(C#N)=C(c2ccc[nH]2)O1", "note": "(stereo not given)", "growth": "108%"}, {"compound": "COCCNC(=O)Cc1cc(-c2ccc(Cl)cc2)n(-c2ccccc2)c1C", "growth": "90%"}, {"compound": "O=c1c2cccc3c(N4CCOCC4)ccc(c32)c2nc3ccccc3n12", "growth": "90.8%"}, {"compound": "N#Cc1nn(-c2ccccn2)c(N)c1C#N", "growth": "92.9%"}, {"compound": "CC(=O)[C@H]1CC[C@]2(C)[C@@H]1CC[C@@H]1[C@@]3(C)C/C(=C/c4cccnc4)C(=O)C(C)(C)[C@@H]3CC[C@]12C", "growth": "20.3%"}, {"compound": "O=C(O)CCCN1C(=O)CSC1=S", "growth": "98.4%"}, {"compound": "COc1cc2c(cc1OC)CC[N+](CCC[N+](C)(C)C)=C2", "growth": "91.6%"}, {"compound": "O=C(Nc1ncc(Cc2ccccc2)s1)c1cc(-c2ccccc2)nc2ccccc12", "growth": "95.6%"}, {"compound": "N=C(N)c1ccc(-c2ccc(-c3ccc(Cl)cc3Cl)s2)nc1", "growth": "13.5%"}, {"compound": "O=C(Nc1ccccc1CNc1nc(Nc2ccc(OCCN3CCCC3)cc2)ncc1Cl)NC1CCCCC1", "growth": "72.3%"}]}]}
